HCMV inh – qHTS Assay for inhibitors of the human cytomegalovirus (HCMV); HFF cells, HCMV-luciferase reporter, 72 h; active compounds read low; AID 1259415, 2018; 410,000 compounds, 4.5% hits; activity change, negative = inhibition, % at 57.5 µM; in the data active = activity change below about -60%; inconclusive = no clear call, values can overlap the other calls; inactive = above about -39%
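Two compound doses tested in HFFs infected with HCMV-luciferase, MOI 1 PFU/cell, 72 h at 37C. Lysate luminescence read with OneGlo; data normalized against buffer-only and 10uM Salinomycin inhibitor controls.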
Pf growth 96h – Primary qHTS for delayed death inhibitors of the malarial parasite plastid, 96 hour incubation. AID 504834, 2011. 320,000 compounds, 6.9% hits. Potency, µM (series often up to 28.7 µM), actives largely listed as inhibitors. P. falciparum luciferase reporter growth, 96 h
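Luminescence readout: decreased luciferase signal marks inhibited growth of reporter-expressing P. falciparum in infected red cells (2% hematocrit, 0.05% parasitemia final), exposed to compound two generations (96 h, 37 C, 5% CO2).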
Sm TGR inh – qHTS Assay for the Inhibitors of Schistosoma Mansoni Peroxiredoxins. Schistosoma mansoni thioredoxin glutathione reductase (TGR), Q962Y6. 360,000 compounds, 3% hits. purified TGR, DTNB reduction, TNB absorbance 405 nm. Potency, µM (highest dose often 114 µM), most hits filed as inhibitors; also: nearly all actives have a fitted effect of over 60% in size
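TGR 20 nM + NADPH 100 uM (dispensed conc.), cpd preinc 15 min RT; start with NADPH (500 uM addition) then DTNB (15 mM addition). Kinetic TNB absorbance, 405 nm filter. Four-parameter Hill fit across titration.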
Giardia FBPA inh – qHTS Assay for Inhibitors of Fructose-1,6-bisphosphate Aldolase from Giardia Lamblia; purified Giardia FBPA; Potency, µM (doses to about 59.6 µM), most hits filed as inhibitors; 290,000 compounds, 0.71% hits; AID 2451, 2010; also: nearly all actives have a fitted effect of over 55% in size
Target sequence (A8B2U2 whole entry, looked up): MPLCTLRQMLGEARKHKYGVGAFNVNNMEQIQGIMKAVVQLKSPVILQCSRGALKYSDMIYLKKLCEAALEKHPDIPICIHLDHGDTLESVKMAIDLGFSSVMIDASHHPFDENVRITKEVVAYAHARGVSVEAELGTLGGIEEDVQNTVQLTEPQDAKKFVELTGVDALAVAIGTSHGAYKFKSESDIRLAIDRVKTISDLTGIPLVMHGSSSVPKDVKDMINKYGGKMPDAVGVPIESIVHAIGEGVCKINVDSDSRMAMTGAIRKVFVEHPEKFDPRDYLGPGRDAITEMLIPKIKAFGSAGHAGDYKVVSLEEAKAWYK
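Giardia FBPA (40 nM reagent) was preincubated 10 min at RT with compound (up to 57.5 uM final), then substrate plus GAPDH/TPI/NAD/arsenate coupling system with diaphorase/resazurin was added; resorufin fluorescence (525/598 nm) was read after 20 min.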
Pf growth 48h – Primary qHTS for delayed death inhibitors of the malarial parasite plastid, 48 hour incubation. P. falciparum luciferase growth in erythrocytes, 48 h. Potency, µM (highest dose often 28.7 µM), hits mostly inhibitors. 310,000 compounds, 5.9% hits
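Luciferase-expressing P. falciparum in infected erythrocytes (2% hematocrit, 0.1% parasitemia final) in RPMI 1640/0.5% Albumax were exposed to compound for 48 hours at 37 C, 5% CO2; growth read as luminescence.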
Of the large screens only hits and unclear results are named; the others gave an inactive call; ! = not active in a repeat. This is a sample that favours compounds with a hit; in the whole collection about 14% have one here. Unless noted, calls follow the shape of the dose curve; as a rule, active = well fitted curve in the direction sought with a large enough effect; inconclusive = small, poorly fitted or top-dose-only effect, or another doubt; inactive = no such curve, though single readings can be large; an effect the other way counts as inactive or inconclusive.

N#Cc1cc(-c2ccccc2)nn1-c1ccccc1	Sm TGR inh 0.63µM, Giardia FBPA inh inconclusive
COc1cc2c(c(OC)c1OC)-c1ccc(OC)c(=O)cc1C(NC(=O)c1ccccc1)CC2 (centres undefined)	HCMV inh -75 (no result: Pf growth 96h, Sm TGR inh, Giardia FBPA inh, Pf growth 48h)
NS(=O)(=O)c1ccc(NC(=S)NNC(=O)CCC(=O)Nc2ccccc2Cl)cc1	Giardia FBPA inh inconclusive (no result: HCMV inh)
O=C(Nc1ccccc1)N1CCC(c2nc(-c3ccc(S(=O)(=O)N4CCOCC4)cc3)no2)CC1	Pf growth 96h 8.3µM, Pf growth 48h inconclusive
O=C(C(Cl)c1ccccc1)N1CCOCC1 (centres undefined)	Pf growth 96h inconclusive, Sm TGR inh inconclusive, Pf growth 48h inconclusive
O=C(CCS(=O)(=O)c1cccc2nonc12)N1CCCc2ccccc21	Pf growth 96h inconclusive, Sm TGR inh 35µM
Cc1ccc(F)cc1C(=O)N1CCCCC1c1cc(C(=O)Nc2ccncc2)no1 (centres undefined)	none (no result: Pf growth 96h, Sm TGR inh, Giardia FBPA inh, Pf growth 48h)
Cn1cnc2c(=O)oc3ccc(S(=O)(=O)N4CCN(c5cccc(C(F)(F)F)c5)CC4)cc3c21	none (no result: Pf growth 96h, Giardia FBPA inh, Pf growth 48h)
O=C(CCNc1ccc(Cc2ccncc2)cc1)c1cccc([N+](=O)[O-])c1	none
COc1ccc(C2Nc3ccccc3C(=O)N2Cc2ccccc2)cc1COc1ccccn1 (centres undefined)	Pf growth 96h inconclusive, Pf growth 48h inconclusive
Cc1nn(C)c(C)c1NC(=O)CCSc1nc(-c2ccco2)cc(C(F)(F)F)n1	HCMV inh inconclusive, Sm TGR inh inconclusive (no result: Pf growth 96h)
N#Cc1c(-c2ccco2)cc(-c2ccccn2)nc1N	Sm TGR inh 10µM (no result: Pf growth 96h)
Cc1ccc(-c2nnc(N3CCN(C(=O)Cn4c(=O)n(C)c5ccccc54)CC3)c3ccccc23)cc1	none (no result: Pf growth 96h)
O=C(Cc1ccccc1)Nc1nnc2n1CCS2	none (no result: Pf growth 96h, Giardia FBPA inh, Pf growth 48h)
Cc1ccc(CNS(=O)(=O)c2c(C(=O)N3CCCCC3)c(C)n(C)c2C)cc1	none
Cc1cc(NC(=O)CCSc2nc(-c3ccco3)cc(C(F)(F)F)n2)n(-c2ccccc2)n1	HCMV inh inconclusive, Pf growth 48h 12µM
O=C(CCn1cnc(-c2ccccc2)c1-c1ccccc1)N/N=C/c1ccccc1O	HCMV inh inconclusive
COCC(=O)N1CC(=O)N2[C@@H](CO)[C@@H](c3ccc(Br)cc3)[C@@H]2C1	none (no result: Pf growth 96h, Sm TGR inh, Giardia FBPA inh, Pf growth 48h)
C[C@](O)(C(=O)Nc1ccc(S(=O)(=O)c2ccccc2)cc1)C(F)(F)F	none (no result: HCMV inh, Pf growth 96h, Sm TGR inh, Pf growth 48h)
COc1ccc(CNC(=O)CS(=O)Cc2nc(-c3ccc(OC)c(OC)c3)oc2C)cc1 (centres undefined)	Sm TGR inh 25µM (no result: Giardia FBPA inh)
CSc1ccccc1OCc1cc(C(=O)NC2CCOC(C)(C)C2)no1 (centres undefined)	Pf growth 96h inconclusive
COCCCNC(=O)c1ccc(Cn2c(=O)c3ccccc3n(Cc3ccccc3C)c2=O)cc1	HCMV inh -95.5! (no result: Pf growth 48h)
C=CCNc1nc(NC(C)(C)CO)nc(OC)n1	Pf growth 96h inconclusive
CC(=O)N1CCN(C(=O)COC(=O)COc2ccc(C#N)cc2)CC1	none (no result: Giardia FBPA inh)
Cc1ccc(Cl)cc1N1CCN(C(=O)CCS(=O)(=O)c2cccc3nonc23)CC1	HCMV inh inconclusive, Pf growth 96h 12µM, Sm TGR inh inconclusive, Pf growth 48h inconclusive
O=C(CCS(=O)(=O)c1cccc2nonc12)NCc1ccc(Cl)cc1	Sm TGR inh 35µM
O=c1c2ccccc2nc(/C=C/c2ccccc2O)n1-c1ccccc1O	HCMV inh -98, Pf growth 96h inconclusive, Pf growth 48h inconclusive
CC(=O)O[C@@]12CO[C@@H]1C[C@H](O)[C@@]1(C)C(=O)[C@H](O)C3=C(C)[C@@H](OC(=O)[C@H](O)[C@@H](NC(=O)c4ccccc4)c4ccccc4)C[C@@](O)([C@@H](OC(=O)c4ccccc4)C12)C3(C)C (some centres undefined)	HCMV inh inconclusive, Pf growth 96h 0.0738µM, Pf growth 48h 0.0738µM
Cc1cccc(C)c1-n1nnnc1C(c1cccs1)N1CCC(n2c(=O)[nH]c3ccccc32)CC1 (centres undefined)	HCMV inh -76.8 (no result: Pf growth 96h, Sm TGR inh, Giardia FBPA inh, Pf growth 48h)
Cc1ccc(CNC(=O)COC(=O)C2CC2)cc1	none (no result: Giardia FBPA inh)
Cc1c(C(=O)N2CCCCC2)c(S(=O)(=O)NCc2ccc(N(C)C)cc2)c(C)n1C	Pf growth 96h 0.83µM
CCOc1ccc(S(=O)(=O)NCC(=O)OCc2nnc(-c3ccccc3)o2)cc1	none (no result: Giardia FBPA inh)
Cc1ccc(C(=O)OC(C)C(=O)N(C)C2CCCCC2)cc1S(=O)(=O)N1CCCCC1 (centres undefined)	Pf growth 96h inconclusive, Pf growth 48h 12µM (no result: Giardia FBPA inh)
O=c1[nH]nnc2c1ncn2C1OC(CO)C(O)C1O (centres undefined)	none (no result: Pf growth 96h, Sm TGR inh, Giardia FBPA inh, Pf growth 48h)
COc1cccc(CNC(=O)CCS(=O)(=O)c2cccc3nonc23)c1	Sm TGR inh 45µM
O=C(c1ccccc1)N1CCC(c2nc(-c3ccc(S(=O)(=O)N4CCOCC4)cc3)no2)CC1	Pf growth 96h inconclusive, Pf growth 48h inconclusive
CC(C)OP(=O)(c1ccc(N(C)C)cc1)C(Nc1ccccc1)c1ccccc1 (centres undefined)	Pf growth 96h inconclusive, Pf growth 48h 8.3µM
CC(=O)[C@H]1CC[C@H]2[C@@H]3CC=C4C[C@@H](OS(=O)(=O)O)CC[C@]4(C)[C@H]3CC[C@]12C	HCMV inh -71.0 (no result: Pf growth 96h, Sm TGR inh, Giardia FBPA inh, Pf growth 48h)
CN1CCC(OC(c2ccccc2)c2ccccc2)CC1	Pf growth 96h inconclusive
CC(=O)N1CCN(c2ccccc2NC(=O)COc2ccc(Br)cc2)CC1	Pf growth 96h 4.7µM, Pf growth 48h inconclusive
COc1cc2c(c(O)c1OC)-c1c(cc(OC)c(OC)c1OC)C[C@@H](C)[C@@H](C)C2	HCMV inh -60.2, Pf growth 96h inconclusive, Pf growth 48h 13.1µM
CS(=O)(=O)N1CCCC(C(=O)Nc2ccc3c(c2)OCCO3)C1 (centres undefined)	none
CCOc1ccccc1CNC(=O)CCn1cccn1	none (no result: Pf growth 96h, Giardia FBPA inh, Pf growth 48h)
